Measurements: the supplement of paper PMC10849652
The full data set covers some 7,900 targets. This sample favours those with a hit. About 0.6% of all pairs of compound and target were hits.

Assays:
Test in all cases: log2 fold change, soluble protein after heating vs DMSO (PISA); higher = thermal stabilisation; K562 cells, 10 uM, 30 min; active = over 0.2 and 3.5 SD of the protein, either way, in both replicates (recomputed)
[1] = compound: C1=CC=C(C=C1)[C@H](COC2=CC3=C(C=C2)NC(=O)N3)NC(=O)C4=CC=CN(C4=O)CC5=CC(=C(C=C5)F)F
Outline: (§1)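 K562 cells at 2×10^6 cells/mL were treated with 10 μM compound for 30 min. Aliquots were heated for 3 min across 48°C-58°C, pooled, and extracted in PBS with 0.5% NP-40 at 4°C; soluble protein was the supernatant after 21,000xg for 90 min. Soluble protein was quantified by TMTpro 16plex LC-MS/MS with channel sums equalised, and reported as log2 fold change in thermal stability against DMSO controls, with values from duplicates.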

[2] = compound: CC1=C(SC2=C1C(=N[C@H](C3=NN=C(N32)C)CC(=O)N)C4=CC=C(C=C4)Cl)C
Outline: as §1

[3] = compound: CC1=C2C(=CC=C1)N=C(N(C2=O)C3=CC=CC=C3C)CN4C=NC5=C(N=CN=C54)N
Outline: as §1

[4] = compound: Cc1sc2c(c1C)C(c1ccc(Cl)cc1)=N[C@@H](CC(=O)OC(C)(C)C)c1nnc(C)n1-2
Outline: as §1

[5] = compound: c1ccc([C@@H]2C[C@H]2NC2CCNCC2)cc1
Outline: as §1

Measured: log2 fold change

PJA2 (UniProt O43164)
inactive: [1] 0.005 | [2] -0.042 | [3] 0.021 | [4] 0.006 | [5] 0.024

PBX2 (UniProt P40425)
Chain of UniProt P40425 (P40425 whole entry, looked up): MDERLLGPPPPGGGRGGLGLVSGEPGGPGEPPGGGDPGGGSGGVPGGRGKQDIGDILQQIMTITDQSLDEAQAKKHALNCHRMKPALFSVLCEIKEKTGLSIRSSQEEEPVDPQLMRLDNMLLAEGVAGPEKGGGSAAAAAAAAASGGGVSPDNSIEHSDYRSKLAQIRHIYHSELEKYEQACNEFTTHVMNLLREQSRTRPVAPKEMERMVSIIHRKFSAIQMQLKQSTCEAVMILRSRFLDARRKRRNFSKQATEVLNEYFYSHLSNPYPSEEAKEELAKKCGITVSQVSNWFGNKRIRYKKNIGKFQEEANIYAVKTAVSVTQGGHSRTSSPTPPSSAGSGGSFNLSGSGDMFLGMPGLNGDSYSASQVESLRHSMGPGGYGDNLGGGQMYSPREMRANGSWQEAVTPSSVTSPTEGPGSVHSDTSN
inactive: [1] -0.052 | [2] 0.082 | [3] -0.011 | [4] 0.051 | [5] -0.016

PCNX1 (UniProt Q96RV3)
Chain of UniProt Q96RV3 (Q96RV3 whole entry, looked up): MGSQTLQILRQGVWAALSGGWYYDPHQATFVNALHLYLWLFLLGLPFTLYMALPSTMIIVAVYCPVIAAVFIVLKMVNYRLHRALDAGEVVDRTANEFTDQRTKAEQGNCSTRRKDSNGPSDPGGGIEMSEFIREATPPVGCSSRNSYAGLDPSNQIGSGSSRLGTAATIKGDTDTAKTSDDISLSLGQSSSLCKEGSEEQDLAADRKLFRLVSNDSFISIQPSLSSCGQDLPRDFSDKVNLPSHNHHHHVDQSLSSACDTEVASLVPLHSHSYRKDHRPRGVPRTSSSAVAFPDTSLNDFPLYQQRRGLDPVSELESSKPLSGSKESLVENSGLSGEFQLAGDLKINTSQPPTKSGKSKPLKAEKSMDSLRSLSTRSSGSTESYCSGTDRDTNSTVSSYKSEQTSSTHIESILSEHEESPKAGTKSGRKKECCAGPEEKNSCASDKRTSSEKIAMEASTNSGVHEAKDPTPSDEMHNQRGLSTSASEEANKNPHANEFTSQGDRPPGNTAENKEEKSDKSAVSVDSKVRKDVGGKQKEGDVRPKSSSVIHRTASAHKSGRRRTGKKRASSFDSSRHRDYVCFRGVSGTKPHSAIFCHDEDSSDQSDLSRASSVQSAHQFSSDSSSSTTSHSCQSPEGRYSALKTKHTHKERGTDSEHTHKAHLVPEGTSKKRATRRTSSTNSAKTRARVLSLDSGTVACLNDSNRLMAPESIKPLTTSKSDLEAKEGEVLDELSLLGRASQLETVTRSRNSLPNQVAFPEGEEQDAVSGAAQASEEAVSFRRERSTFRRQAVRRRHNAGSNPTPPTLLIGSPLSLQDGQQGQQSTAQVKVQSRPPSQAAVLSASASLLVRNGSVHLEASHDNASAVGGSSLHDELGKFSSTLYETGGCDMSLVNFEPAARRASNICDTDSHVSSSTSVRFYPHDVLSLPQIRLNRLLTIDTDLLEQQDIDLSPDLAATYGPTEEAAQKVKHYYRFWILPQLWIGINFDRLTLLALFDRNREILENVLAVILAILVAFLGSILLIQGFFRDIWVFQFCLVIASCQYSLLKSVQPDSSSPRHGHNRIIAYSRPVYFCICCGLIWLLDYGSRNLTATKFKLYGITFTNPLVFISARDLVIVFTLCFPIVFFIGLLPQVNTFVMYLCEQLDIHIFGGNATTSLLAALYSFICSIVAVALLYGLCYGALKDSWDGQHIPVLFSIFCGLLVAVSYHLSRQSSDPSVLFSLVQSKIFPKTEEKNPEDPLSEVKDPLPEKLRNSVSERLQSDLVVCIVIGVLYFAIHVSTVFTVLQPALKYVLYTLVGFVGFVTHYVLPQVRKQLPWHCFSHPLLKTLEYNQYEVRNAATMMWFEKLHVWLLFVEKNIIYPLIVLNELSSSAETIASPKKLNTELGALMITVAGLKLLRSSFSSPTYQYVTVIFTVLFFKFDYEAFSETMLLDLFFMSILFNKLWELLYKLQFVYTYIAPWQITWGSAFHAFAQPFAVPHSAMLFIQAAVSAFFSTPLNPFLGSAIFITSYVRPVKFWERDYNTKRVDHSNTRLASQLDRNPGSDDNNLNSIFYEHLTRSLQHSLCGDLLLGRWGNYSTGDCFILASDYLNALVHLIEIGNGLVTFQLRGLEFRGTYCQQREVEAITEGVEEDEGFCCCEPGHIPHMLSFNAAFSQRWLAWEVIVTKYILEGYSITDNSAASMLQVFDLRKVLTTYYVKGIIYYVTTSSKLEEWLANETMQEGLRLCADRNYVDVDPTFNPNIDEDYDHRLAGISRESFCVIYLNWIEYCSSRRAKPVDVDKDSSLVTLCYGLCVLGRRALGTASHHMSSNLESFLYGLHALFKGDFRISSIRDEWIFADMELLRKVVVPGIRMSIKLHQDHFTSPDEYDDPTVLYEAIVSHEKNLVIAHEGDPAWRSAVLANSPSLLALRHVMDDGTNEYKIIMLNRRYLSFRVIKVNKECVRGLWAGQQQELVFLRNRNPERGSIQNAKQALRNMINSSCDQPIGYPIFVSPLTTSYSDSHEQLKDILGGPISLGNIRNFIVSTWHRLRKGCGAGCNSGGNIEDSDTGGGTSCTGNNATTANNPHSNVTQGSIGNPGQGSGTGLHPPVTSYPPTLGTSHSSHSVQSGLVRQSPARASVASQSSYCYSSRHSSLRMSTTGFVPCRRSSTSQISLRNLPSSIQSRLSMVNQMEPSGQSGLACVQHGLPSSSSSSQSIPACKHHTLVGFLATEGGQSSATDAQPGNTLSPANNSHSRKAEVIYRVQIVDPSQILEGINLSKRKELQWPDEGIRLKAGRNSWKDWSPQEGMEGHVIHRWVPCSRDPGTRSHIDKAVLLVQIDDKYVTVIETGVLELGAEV
inactive: [1] 0.064 | [3] 0.103 | [4] -0.122

PCBP2 (UniProt F8VZX2)
inactive: [1] -0.1 | [2] -0.107 | [5] 0.019

PSMD11 (UniProt O00231)
inactive: [1] 0.043 | [2] -0.049 | [3] -0.053 | [4] -0.017 | [5] 0

POLR2E (UniProt P19388)
inactive: [1] -0.013 | [2] 0.094 | [3] -0.023 | [4] 0.054 | [5] -0.06

PHKA1 (UniProt P46020)
Chain of UniProt P46020 (P46020 whole entry, looked up): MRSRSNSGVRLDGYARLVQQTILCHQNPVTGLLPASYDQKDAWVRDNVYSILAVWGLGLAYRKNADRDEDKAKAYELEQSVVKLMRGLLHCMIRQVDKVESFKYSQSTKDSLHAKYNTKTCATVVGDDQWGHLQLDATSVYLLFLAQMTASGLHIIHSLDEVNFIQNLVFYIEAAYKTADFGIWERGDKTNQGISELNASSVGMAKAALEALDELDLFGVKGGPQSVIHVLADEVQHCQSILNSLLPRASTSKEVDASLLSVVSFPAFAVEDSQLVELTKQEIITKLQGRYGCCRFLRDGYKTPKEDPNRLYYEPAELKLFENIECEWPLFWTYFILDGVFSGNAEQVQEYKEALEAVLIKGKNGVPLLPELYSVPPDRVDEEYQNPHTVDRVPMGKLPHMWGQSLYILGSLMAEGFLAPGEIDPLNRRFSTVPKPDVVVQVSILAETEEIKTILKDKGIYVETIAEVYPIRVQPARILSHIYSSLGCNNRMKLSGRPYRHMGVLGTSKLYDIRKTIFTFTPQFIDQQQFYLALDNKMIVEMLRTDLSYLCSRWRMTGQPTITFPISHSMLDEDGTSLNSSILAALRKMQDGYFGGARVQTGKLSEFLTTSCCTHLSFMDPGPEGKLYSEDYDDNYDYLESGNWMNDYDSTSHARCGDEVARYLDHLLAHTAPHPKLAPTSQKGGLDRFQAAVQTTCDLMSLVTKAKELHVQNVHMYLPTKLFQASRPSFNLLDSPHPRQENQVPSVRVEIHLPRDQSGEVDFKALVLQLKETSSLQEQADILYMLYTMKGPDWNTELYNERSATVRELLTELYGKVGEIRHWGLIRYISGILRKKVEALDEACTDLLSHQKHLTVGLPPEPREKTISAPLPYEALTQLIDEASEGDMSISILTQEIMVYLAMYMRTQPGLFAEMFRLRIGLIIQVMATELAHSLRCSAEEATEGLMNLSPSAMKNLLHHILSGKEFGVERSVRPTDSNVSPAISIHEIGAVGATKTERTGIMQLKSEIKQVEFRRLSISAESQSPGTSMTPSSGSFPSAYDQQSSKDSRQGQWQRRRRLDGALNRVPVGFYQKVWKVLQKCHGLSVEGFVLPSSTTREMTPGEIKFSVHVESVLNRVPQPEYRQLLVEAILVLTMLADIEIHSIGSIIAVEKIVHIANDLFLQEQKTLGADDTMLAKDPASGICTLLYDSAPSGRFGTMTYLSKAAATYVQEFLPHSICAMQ
inactive: [1] 0.028 | [2] -0.078 | [4] 0.103 | [5] 0.011

PTP4A3 (UniProt O75365)
inactive: [1] 0.037 | [3] 0.391

PRKAA1 isoform 2 (UniProt Q13131)
inactive: [1] 0.001 | [2] 0.085 | [3] 0.024 | [4] 0.004 | [5] 0.019

POLB (UniProt P06746)
inactive: [2] 0.053 | [4] -0.107 | [5] -0.006

PHC3 isoform 7 (UniProt Q8NDX5)
Chain of UniProt Q8NDX5 (Q8NDX5 whole entry, looked up): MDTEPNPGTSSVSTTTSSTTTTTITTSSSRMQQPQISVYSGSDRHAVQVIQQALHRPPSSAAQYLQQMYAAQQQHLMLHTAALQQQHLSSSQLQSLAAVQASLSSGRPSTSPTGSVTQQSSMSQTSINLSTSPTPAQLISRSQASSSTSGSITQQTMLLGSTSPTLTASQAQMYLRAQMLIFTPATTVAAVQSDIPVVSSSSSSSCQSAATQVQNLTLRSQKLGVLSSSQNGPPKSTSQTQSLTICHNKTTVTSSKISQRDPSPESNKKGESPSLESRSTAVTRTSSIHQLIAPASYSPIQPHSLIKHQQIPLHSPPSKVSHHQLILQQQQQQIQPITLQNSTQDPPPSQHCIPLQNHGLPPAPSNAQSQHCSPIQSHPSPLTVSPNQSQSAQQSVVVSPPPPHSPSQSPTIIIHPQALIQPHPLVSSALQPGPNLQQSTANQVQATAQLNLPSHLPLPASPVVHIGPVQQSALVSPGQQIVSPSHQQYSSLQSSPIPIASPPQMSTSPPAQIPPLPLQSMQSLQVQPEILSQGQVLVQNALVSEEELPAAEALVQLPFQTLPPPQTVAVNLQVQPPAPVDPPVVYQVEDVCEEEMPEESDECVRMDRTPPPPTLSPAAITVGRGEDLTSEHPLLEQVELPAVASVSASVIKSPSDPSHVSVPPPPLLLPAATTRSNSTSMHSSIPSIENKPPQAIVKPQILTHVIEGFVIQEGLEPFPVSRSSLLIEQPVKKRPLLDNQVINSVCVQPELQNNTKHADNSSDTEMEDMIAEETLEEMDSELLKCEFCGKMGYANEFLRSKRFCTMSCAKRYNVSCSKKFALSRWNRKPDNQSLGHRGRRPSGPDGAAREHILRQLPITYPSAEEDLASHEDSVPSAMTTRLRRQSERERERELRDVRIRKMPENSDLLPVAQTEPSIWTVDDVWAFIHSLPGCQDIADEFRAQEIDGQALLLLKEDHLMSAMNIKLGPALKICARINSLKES
inactive: [1] -0.023 | [2] -0.025 | [5] -0.075

PSMA3 (UniProt G3V4X5)
inactive: [1] -0.073 | [3] 0.147

PSMA3 (UniProt H0YJ03)
inactive: [2] 0.193 | [3] 0.119 | [4] 0.048 | [5] 0.034

PSMC3 (UniProt E9PLG2)
inactive: [1] 0.03 | [3] -0.056 | [4] 0.252
